From PubChem BioAssay
ELG1 genotox: qHTS screen for small molecules that induce genotoxicity in human embryonic kidney (HEK293T) cells expressing luciferase-tagged ELG1; Potency, µM (top dose mostly 46 µM), for the others: at the top dose activity change, positive = activation, most hits filed as activators; 330,000 tested, 1.3% active; AID 504466, 2011; HEK293T ELG1-luciferase reporter, luminescence, 16 h; also: % of control where 0% means no effect; nearly all actives have a fitted effect of over 60% in size
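Genotoxicity was scored as increased ELG1-luciferase reporter signal, measured by ONE-Glo luminescence (30 min, room temperature). Compound or vehicle exposure of the HEK293T reporter cells lasted 16 hr at 37°C.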
FLuc counter: qHTS profiling assay for firefly luciferase inhibitor/activator using purifed enzyme and Km concentrations of substrates (counterscreen for miR-21 project). purified FLuc, Km substrates, luminescence inhibition. 360,000 tested, 6.9% active. AID 588342, 2011. Luciferin 4-monooxygenase (Photinus pyralis), P08659. Potency, µM (series often up to 57.5 µM), inactives show at the highest dose activity change, negative = inhibition, most hits filed as inhibitors;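 also: plate controls were vehicle for no effect and reference inhibitor for full effect; nearly all actives have a fitted effect of over 55% in size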
Target sequence (P08659 whole entry, looked up): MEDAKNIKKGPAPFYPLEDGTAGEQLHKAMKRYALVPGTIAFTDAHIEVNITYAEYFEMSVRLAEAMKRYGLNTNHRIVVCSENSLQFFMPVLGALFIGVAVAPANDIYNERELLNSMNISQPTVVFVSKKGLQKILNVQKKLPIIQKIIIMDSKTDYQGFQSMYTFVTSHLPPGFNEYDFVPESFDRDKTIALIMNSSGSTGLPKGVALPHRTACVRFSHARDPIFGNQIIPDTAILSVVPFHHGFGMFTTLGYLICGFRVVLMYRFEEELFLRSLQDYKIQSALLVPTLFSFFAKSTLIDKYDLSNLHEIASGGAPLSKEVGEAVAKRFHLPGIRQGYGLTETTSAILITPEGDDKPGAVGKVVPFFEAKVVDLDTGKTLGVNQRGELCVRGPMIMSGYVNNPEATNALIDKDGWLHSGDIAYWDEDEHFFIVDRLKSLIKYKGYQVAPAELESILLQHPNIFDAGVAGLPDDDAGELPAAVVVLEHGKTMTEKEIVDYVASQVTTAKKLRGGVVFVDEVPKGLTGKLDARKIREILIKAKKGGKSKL
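Purified P. pyralis luciferase, 10 nM final, with Km-level 10 uM D-luciferin and 10 uM ATP in 50 mM Tris acetate pH 7.5, 10 mM Mg acetate, 0.01% Tween-20, 0.05% BSA; 6-point qHTS titration about 60 µM downward; luminescence read.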
Rab9 prom act: qHTS Assay for Rab9 Promoter Activators. Huh7 Rab9 promoter-luciferase reporter, luminescence, 24 h. 320,000 tested, 2.8% active. Potency, µM (series often up to 9.22 µM), for inactives: top-dose activation, negative = inhibition, hits mostly activators; also: % of control where 0% means no effect; nearly all actives have a fitted effect of over 60% in size
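Luciferase signal after 10 min detection reagent at ambient indicates Rab9 promoter upregulation; stably transfected Huh7 cells were treated 24 h with compound in DMSO at 37 °C, 5% CO2.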
SMN2 splice enh: qHTS Assay for Enhancers of SMN2 Splice Variant Expression; 210,000 tested, 2.8% active; AID 1458, 2008; Potency, µM (series often up to 46.1 µM), without a hit: top-dose activity change, positive = activation, hits mostly activators; HEK293 SMN2-luciferase splicing reporter, luminescence, 30-36 h; also: % of control where 0% means no effect; nearly all actives have a fitted effect of over 55% in size
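qHTS luciferase splicing reporter: luminescence rises when SMN2 exon 7 is included in transfected HEK293 cells. Compound exposure lasted 30-36 h at 37C, with 4.5 mM final sodium butyrate as control, followed by a ONE-Glo read.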
NPC1 prom act: qHTS Assay for NPC1 Promoter Activators. Huh7 NPC1 promoter luciferase reporter, 24 h. Potency, µM (series often up to 9.22 µM), without a hit: top-dose activation, usual class: activators. 320,000 tested, 2.4% active. AID 485313, 2010; also: % of control where 0% means no effect; nearly all actives have a fitted effect of over 60% in size
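Readout is luciferase luminescence, reflecting NPC1 promoter activation in stably transfected Huh7 cells after 24 h compound exposure at 37 °C in reduced-serum medium with 10% FBS.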
KinaseGlo FLuc: Counterscreen for Luciferase (Kinase-Glo TM) Inhibition; Kinase-Glo luciferase, ATP luminescence, 8 min; 200,000 tested, 0.28% active; AID 1379, 2008; Luciferin 4-monooxygenase (Photuris pensylvanica), Q27757; Potency, µM (titrated, usually from 38.3 µM), without a hit: at the highest dose activity change, negative = inhibition, usual class: inhibitors; also: % is scaled to controls: 0 for no effect and ±100 for the full control effect; nearly all actives have a fitted effect of over 60% in size
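Recombinant Kinase-Glo luciferase, 10 uM ATP (linear range), luciferin; imidazole pH 7.2 / KCl / MgCl2 / Tween / BSA buffer; 8 min RT; luminescence.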
Numbers without * were called inactive; ? = inconclusive; nt = not tested or not shown; [ ] = remark or other dose. This is a sample that favours compounds with a hit; in the whole collection about 7.4% have one here. Calls follow the shape of the dose curve; as a rule, active = well fitted curve in the direction sought with a large enough effect; inconclusive = small, poorly fitted or top-dose-only effect, or another doubt; inactive = no such curve, though single readings can be large; an effect the other way counts as inactive or inconclusive. Potency is read from the fitted curve at half-maximal effect.

SMILES | ELG1 genotox | FLuc counter | Rab9 prom act | SMN2 splice enh | NPC1 prom act | KinaseGlo FLuc
O=C(c1cccc([N+](=O)[O-])c1)c1cc2ccccc2o1 | -1% | ? | 17% | -15% | 9% | -2%
Cc1ccccc1Nc1cc(C)c2c(O)cccc2n1 | 0% | 19µM* | -10% | -6% | -1% | -2%
CCOc1cc2c(C#N)c(N3CCCCC3)nc(N)c2c(N)n1 | ? | 15µM* | ? | -20% | 1% | -6%
Cc1ccc2nc(SC(C)C(=O)N3CCCCC3)[nH]c2c1 (stereo not given) | 6% | ? | 12% | 21% | 25% | 0%
CCOc1ccc(-c2nn[nH]n2)cc1 | 3% | 11µM* | -4% | 28% | 10% | -8%
Cc1ccc(-n2nc(CO)c(C(=O)NCc3cccs3)n2)cc1 | nt | -7% | nt | -21% | nt | nt
O=C(COc1ccc(F)cc1F)Nc1cccnc1 | 17% | -15% | 5% | nt | 10% | nt
Cc1ccccc1C(=O)O/N=C(\N)c1ccc([N+](=O)[O-])cc1 | ? | 19µM* | ? | nt | ? | nt
COc1ccc2c(Sc3ccccc3)c(C(=O)NCCN(C)C)[nH]c2c1 | nt | 4.8µM* | nt | nt | nt | nt
O=C1NN(c2ccccc2)C(=O)/C1=C\c1ccc(-c2cc([N+](=O)[O-])ccc2O)o1 | 1% | 15µM* | -4% | nt | -3% | -27%
Cc1ccc(C(=O)Nc2ccc(N3CCN(C)CC3)cc2)cc1C | 1.8µM* | 3.4µM* | 0.71µM* | nt | 0.79µM* | nt
Cc1ncc(CSc2ccccc2N)c(CO)c1O | nt | nt | nt | -5%[9.22 µM] | nt | -3%[7.66 µM]
Cc1ccc(CNC(=O)/C=C/c2c(Cl)cccc2Cl)cc1 | 17% | -1% | 0% | 19% | 1% | -1%
O=C(Nc1ccc(Oc2cccnc2)cc1)c1ccccc1Cl | -3% | ? | 18% | nt | 11% | nt
CCOc1c(Cl)cc(CNc2ccc3[nH]c(=O)[nH]c3c2)cc1OC | nt | -1% | nt | -24% | nt | nt
Cc1nc(NCc2cccnc2)c2c3c(sc2n1)CC(C)CC3 (stereo not given) | 1% | 24µM* | 6% | -6% | 11% | 3%
C=CCC(CC=C)(CNC(=O)C(=O)Nc1ccc(Br)cc1)c1ccc(OC)c(OC)c1 | nt | -4% | nt | 7% | nt | nt
CC(=O)Nc1ccc(/C=C/C(=O)c2ccc3c(c2)OCCO3)cc1 | 17% | 6.7µM* | 8% | nt | -1% | nt
CCOc1ccc2nc(N3CCCC(C(=O)NCCCN4CCOCC4)C3)sc2c1 (stereo not given) | ? | 13µM* | 30% | 13µM* | 22% | 2%
CCN(CC)Cc1c(O)ccc2c(=O)c(-c3ccc4c(c3)OCCO4)coc12 | 4% | 2% | -10% | -6% | 2% | -3%
C/C(=N\O)c1sc(-c2ccccc2)nc1C | ? | 8.5µM* | 3.2µM* | 16µM* | 4µM* | -12%
Cc1cc(NC(=O)c2ccc(F)cc2)no1 | ? | 17µM* | ? | nt | ? | nt
COc1ccc(C(=O)C[n+]2ccc3ccccc3c2C)cc1 | 1% | -17% | 1µM* | nt | ? | nt
COc1cc(C(=O)N/N=C/c2ccc(OC(=O)c3cccc(C)c3)cc2)ccc1O | 4% | ? | -5% | nt | -2% | nt
O=C(CCC(=O)n1ncc2ccccc21)N1CCCCC1 | 0% | ? | 3% | nt | 1% | nt
CCn1c(/C=N/c2nc3ccccc3n2C)nc2ccccc21 | -2% | -17% | 2% | -6% | -2% | 0%
CC(C)CC(=O)Nc1cccc(-c2cn3ccsc3n2)c1 | ? | 12µM* | ? | 18µM* | ? | 0%
Cc1cccc(N2CCN(C(=O)c3cc4c(=O)n(C)c5ccccc5c4s3)CC2)c1C | nt | 3% | nt | -11% | nt | nt
